High-throughput results from PubChem.
Pf apPOL block: Pf-apPOL DNA polymerase inhibition | Recombinant Pf-apPOL, molecular beacon fluorescence, 1.5 h | inhibition, % at 10 µM | hit rate 0.25% among 210,000 | AID 1794808
mHTT-CaM PPI inh: disrupts binding of mutant huntingtin to calmodulin | AlphaScreen His-mHTT/GST-CaM binding, luminescence | inhibition, % at 15 µM | hit rate 3.6% among 190,000 | AID 1671202;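 also: 0% = both proteins with DMSO and 100% = one protein alone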
* marks the source's active call; other numbers are inactive results; i = inactive; nt = not tested or not shown. This is a sample that favours compounds with a hit; in the whole collection about 3.6% have one here. Rule as the data show it: active = inhibition above about 50%; inactive = the rest.

SMILES	Pf apPOL block	mHTT-CaM PPI inh
O=C1C=CC(=O)C(C2=C3C(=O)N(Cc4ccccc4)CC(=O)N3CCC2)=C1	-8	82*
OC(COC12CC3CC(CC(C3)C1)C2)CN1CCN(c2ccccc2)CC1 (stereo not drawn)	6	12
CCc1c(C)c(C#N)c2nc3ccccc3n2c1NCCOC	0	-3
COc1ccc(N2CCN(c3ncc4c(n3)CCN(Cc3ccc(F)cc3)C4)CC2)cc1	-4	57*
CCOC(=O)C1Oc2ccccc2C(C(=O)OC)=C1C(=O)OC (stereo not drawn)	-7	3
Cc1cccc(CNC(=O)c2nn(C)c3c2CN(C(=O)CC2CCCC2)CC3)c1	-10	55*
CCC(=O)N1CCc2c(c(C(=O)NCc3cccc(C)c3)nn2C)C1	30	26
O=C(CN1CCc2ccccc2C1C(=O)N1CCCCC1)Nc1ccc(F)cc1Cl (stereo not drawn)	3	68*
COc1ccc(N(CC(=O)Nc2ccc(Oc3ccccc3)cc2)S(C)(=O)=O)cc1OC	-8	52*
NNc1nc(-c2ccccc2)c2cc(Br)ccc2n1	-10	76*
CC(=O)N1CCN(C2=Nc3ccccc3Oc3ccccc32)CC1	-2	19
COc1ccc(C=C2Oc3cc(C)c(CN4CCOCC4)c(O)c3C2=O)cc1	4	1
O=C(COc1ccc2c(c1)OCO2)NCCOc1ccc(-c2ccccn2)nn1	-8	100*
CCOc1ccc(/C=C2\C=C(c3ccc(CC)cc3)OC2=O)cc1	10	4
C=CCc1ccccc1OCC(O)CN1CCN(C)CC1 (stereo not drawn)	-1	-4
C=C1CCN([C@@H](CC(C)C)C(=O)N2CCOCC2)S(=O)(=O)c2ccccc21	-1	9
Cc1ccc(OCC(=O)Nc2cc(Cl)ccc2C)cc1	5	-7
Fc1ccc(C2=CSC(N=Cc3ccco3)=NN2)cc1	2	68*
O=C(c1cc2ccccc2[nH]1)N1CCC(c2noc(-c3ccccc3)n2)CC1	3	-5
CN(C)c1ccc(NC(=O)c2ccncc2)cc1	1	70*
COc1ccc(/C=C2\C=C(c3ccccc3)N(c3ccccc3O)C2=O)cc1	3	76*
Cc1ccc(OCC(O)CN2CCN(c3ccccc3)CC2)c(C)c1 (stereo not drawn)	2	14
COc1ccc(-c2ccc(C(=O)N3CCCCC3)s2)c(OC)c1OC	-8	0
COc1ccc(-c2cc(C(=O)NN)c3ccccc3n2)cc1	-9	2
O=C(Nc1c(O)c2ccccc2[nH]c1=O)c1ccccc1F	-5	3
SMILES	Pf apPOL block	mHTT-CaM PPI inh
CCC(C)Sc1nc2c(c(=O)n1-c1ccc(C)cc1)SCC2 (stereo not drawn)	-4	-7
COc1cccc2cc(C(=O)Nc3cc(C)ccn3)c(=O)oc12	-3	0
CCN1C(=O)/C(=C2\C=Cc3ccccc3N2CC)SC1=Nc1ccc(OC)cc1	1	55*
CCN1CCN(CC(=O)N2N=C(c3ccccc3Cl)CC2c2cccn2C)CC1 (stereo not drawn)	-3	82*
Cc1nc(NCCNC(=O)c2ccco2)cc(N2CCOCC2)n1	-3	-10
CCc1nn(-c2ccc(OC)cc2)c(CC)c1C(=O)N1CCOCC1	0	1
Cn1nc(C(=O)NCc2ccccc2)c2c1CCN(C(=O)Cc1ccccc1)C2	-6	43
COc1cc(OC)cc(C(=O)N2CCC(Cc3nc4cccnc4n3CC(C)C)C2)c1 (stereo not drawn)	-1	0
Cc1ccccc1NC(=O)c1csc(-c2ccc(C)n2C)n1	-5	-6
COc1cc(OC)c(OC)cc1CNc1ccc([N+](=O)[O-])cc1C	-10	4
COC(=O)[C@H](CC(C)C)N(Cc1cc(OC)cc(OC)c1)S(=O)(=O)c1ccccc1Br	-7	-30
Cc1ccc(/C=C(\C#N)c2[nH]nc(N)c2C#N)cc1	-1	31
N[C@@H](Cc1ccc(O)c(O)c1)C(=O)O	8	nt
Cc1ccc(S(=O)(=O)N2CCC(=O)N(C(COC(=O)Nc3ccccc3)Cc3ccccc3)CC2)cc1 (stereo not drawn)	-10	2
COC(=O)c1sccc1NC(=O)N1CCCC1c1ccccc1C (stereo not drawn)	-5	-6
Cc1ccccc1OCC(=O)NC(C)C	2	-11
COc1cccc(-c2ccc3c(N)c(C(=O)Nc4ccc(F)c(F)c4)sc3n2)c1	-4	-23
O=C(CSCC(=O)Nc1ccc(OC(F)(F)F)cc1)NN=Cc1ccc(Cl)cc1	-10	nt
COCc1cc(CN2CCCC2)c(O)c2ncccc12	3	100*
Cc1ccc(C2CC(c3ccc(Br)cc3)=NN2C(=O)CCC(=O)O)cc1 (stereo not drawn)	4	18
O=C(NCCCn1ccnc1)c1cc(-c2ccc(Br)cc2)nc2ccccc12	-2	44
COC(=O)c1cccc(NC(=O)N2CC3CCCN3c3ccccc32)c1 (stereo not drawn)	-2	69*
CC(=O)NC(c1ccc(C(C)C)cc1)c1ccc2cccnc2c1O (stereo not drawn)	-34	100*
O=C(Cn1cnc2ccccc21)N1CCN(Cc2csc(-c3ccccc3)n2)CC1	-7	10
O=C1N=C(N2CCOCC2)SC1=CC=Cc1ccc([N+](=O)[O-])cc1	-9	-7
SMILES	Pf apPOL block	mHTT-CaM PPI inh
Cc1noc(-c2ccccc2Cl)c1C(=O)NCCc1ccc(F)cc1	-1	55*
C=CCn1cnc2c(-c3cccc(Cl)c3)csc2c1=O	-2	-17
Cc1ccc(NC(=O)C(=O)NCCCn2ccnc2)cc1F	-8	17
CCCCNC(=O)c1sc2ncn(CC(=O)Nc3cccc(C(F)(F)F)c3)c(=O)c2c1C	-4	68*
Cc1[nH]nc(SCC(=O)Nc2cc(Cl)ccc2O)c1[N+](=O)[O-]	-7	52*
CC1=NN(c2ccccc2)C(=O)/C1=C/c1cccc(Oc2ccccc2)c1	3	52*
CCCCOc1ccc(N=C2C(=O)N(CN3CCOCC3)c3ccccc32)cc1	-2	34
O=C(NCC(c1ccsc1)N1CCc2ccccc2C1)C(=O)NC1CCCC1 (stereo not drawn)	1	-10
O=C(Cn1ccc2ccccc21)N1CC(c2nc(-c3cccc(Cl)c3)no2)C1	-3	60*
O=C(Cn1c2c(c3ccccc31)CCC2)Nc1cc(F)ccc1F	-2	76*
CSc1ncc(Cl)c(C(=O)N2CCc3ccccc3C2)n1	-7	4
COc1ccc(CN(CC(O)COCc2ccccc2)S(=O)(=O)c2ccccc2Br)cc1 (stereo not drawn)	-6	86*
Cc1sc(NC(=O)Cc2ccc([N+](=O)[O-])cc2)nc1-c1ccccc1	5	13
Fc1cccc(C2C=C(c3cccc(Br)c3)Nc3nnnn32)c1 (stereo not drawn)	-4	-10
C=CCOc1nc(N2CCCCC2)nc(N2CCOCC2)n1	nt	-13
N=C1S/C(=C\c2ccc(-c3ccc(F)c(Cl)c3)o2)C(=O)N1c1nccs1	1	15
CCCNC(=O)c1nc(C)n(C2CCN(C)CC2)c1C	-1	1
COc1ccccc1Nc1nc(-c2c(C)nc3cc(C)ccn23)cs1	-1	76*
COc1ccc(N=C2NC(=O)/C(=C/c3ccc(Cl)cc3)S2)cc1	2	7
CCc1ccc(CN2CCc3nc(N4CCN(CC)CC4)ncc3C2)cc1	0	34
CCn1c(=O)[nH]c2ccc(Br)cc2c1=O	7	5
